This passage reports Potency results from PubChem BioAssay (NCATS).

Where “and” joins values, the source holds several entries; their conditions need not be identical. Equal entries are not always repeated. Records with an inconclusive call do not appear. Unmarked numbers belong to inactive results. Calls of active or inactive are those of the source. The call rests on the fitted dose curve; in most records, active means well fitted curve in the direction sought with a large enough effect; inconclusive means small, poorly fitted or top-dose-only effect, or another doubt; inactive means no such curve, though single readings can be large; an effect the other way counts as inactive or inconclusive.

Experiment [1] can be described thus: qHTS of pediatric cancer cell lines to identify multiple opportunities for drug repurposing: Primary screen for U-2 OS cells (AID 1347096). Further: nearly all actives have a fitted effect of over 50% in size. The method in brief:
(§1)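 Cells (500-1,000/well) in growth media were settled 5 h at 37 degrees C, then given compounds for 48 h. Viability was read as CellTiter-Glo luminescence. Primary runs used MIPE at 11 points (0.78 nM-46 µM) and NPC at 8 points (0.59 nM-46 µM); follow-ups used 11 points.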

Experiment [2] can be described thus: qHTS of pediatric cancer cell lines to identify multiple opportunities for drug repurposing: Primary screen for Saos-2 cells (AID 1347097). Further: nearly all actives have a fitted effect of over 40% in size. The method in brief: (§2)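 CRCs from 8- or 11-point titrations (lowest final 0.59 nM NPC, 0.78 nM MIPE). Cell viability: CellTiter-Glo after 48 h incubation, 15 min room-temperature development, luminescence imaging.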
(In general: qHTS replaces the single test concentration by a dilution series.)

Experiment [3] is described as follows: qHTS of pediatric cancer cell lines to identify multiple opportunities for drug repurposing: Primary screen for SK-N-SH cells (AID 1347098). Further: nearly all actives have a fitted effect of over 65% in size. Further: potency means the concentration at half of the fitted maximal effect. The method in brief:
(§3)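 Cells (500-1,000/well) rested 5 h, then received compounds for 48 h; metabolically active cells were measured by CellTiter-Glo luminescence. Final concentrations spanned up to 46 µM (MIPE, 11-point) or 0.59 nM-46 µM (NPC, 8-point) in primary screens, 11-point in follow-ups.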

A short description of experiment [4]: qHTS of pediatric cancer cell lines to identify multiple opportunities for drug repurposing: Primary screen for NB1643 cells (AID 1347099). Further: nearly all actives have a fitted effect of over 50% in size. Further: potency means the concentration at half of the fitted maximal effect. The method in brief:
as §2

Experiment [5] in a line: qHTS of pediatric cancer cell lines to identify multiple opportunities for drug repurposing: Primary screen for Rh18 cells (AID 1347102). Further: nearly all actives have a fitted effect of over 65% in size. In outline: as §1
Experiment [6] in a line: qHTS of pediatric cancer cell lines to identify multiple opportunities for drug repurposing: Primary screen for RD cells (AID 1347104). Further: nearly all actives have a fitted effect of over 55% in size. In outline: as §2
Experiment [7] can be described thus: qHTS of pediatric cancer cell lines to identify multiple opportunities for drug repurposing: Primary screen for MG 63 (6-TG R) cells (AID 1347105). Further: nearly all actives have a fitted effect of over 50% in size. In outline:
as §2

Experiment [8] can be described thus: qHTS of pediatric cancer cell lines to identify multiple opportunities for drug repurposing: Primary screen for control Hh wild type fibroblast cells (AID 1347106). Further: nearly all actives have a fitted effect of over 55% in size. Further: potency means the concentration at half of the fitted maximal effect. In outline:
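Viability after 48 h compound treatment at 37C, 500-1,000 cells/well, read as ATP luminescence with CellTiter-Glo. Primary screens used 11-point (MIPE, 0.78 nM-46 µM) or 8-point (NPC, 0.59 nM-46 µM) final concentrations; follow-up screens used 11-point dilutions.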

Experiment [9] can be described thus: qHTS of pediatric cancer cell lines to identify multiple opportunities for drug repurposing: Primary screen for Rh30 cells (AID 1347107). Further: series mostly up to about 46 µM; nearly all actives have a fitted effect of over 75% in size. In outline: as §1
The nature of experiment [10]: qHTS of pediatric cancer cell lines to identify multiple opportunities for drug repurposing: Primary screen for Rh41 cells (AID 1347108). Further: nearly all actives have a fitted effect of over 70% in size. Further: potency means the concentration at half of the fitted maximal effect. In outline:
as §2

Experiment [11] in a line: qHTS of pediatric cancer cell lines to identify multiple opportunities for drug repurposing: Primary screen for BT-37 cells (AID 1347094). Further: series mostly up to about 57 µM. The method in brief:
as §2

A short description of experiment [12]: qHTS of pediatric cancer cell lines to identify multiple opportunities for drug repurposing: Primary screen for BT-12 cells (AID 1347101). Further: nearly all actives have a fitted effect of over 25% in size. Further: potency means the concentration at half of the fitted maximal effect. The method in brief:
as §3

The nature of experiment [13]: qHTS of pediatric cancer cell lines to identify multiple opportunities for drug repurposing: Confirmatory screen for BT-12 cells (AID 1347112). Further: nearly all actives have a fitted effect of over 55% in size. The method in brief:
as §1

Experiment [14] can be described thus: qHTS of pediatric cancer cell lines to identify multiple opportunities for drug repurposing: Primary screen for NB-EBc1 cells (AID 1347095). Further: potency means the concentration at half of the fitted maximal effect. The method in brief:
as §2

A short description of experiment [15]: qHTS of pediatric cancer cell lines to identify multiple opportunities for drug repurposing: Primary screen for LAN-5 cells (AID 1347100). The method in brief:
as §1

The nature of experiment [16]: qHTS of pediatric cancer cell lines to identify multiple opportunities for drug repurposing: Primary screen for OHS-50 cells (AID 1347103). Further: nearly all actives have a fitted effect of over 40% in size. Further: potency means the concentration at half of the fitted maximal effect. In outline:
as §3

Experiment [17] is described as follows: qHTS of pediatric cancer cell lines to identify multiple opportunities for drug repurposing: Confirmatory screen for NB1643 cells (AID 1347109). Further: potency means the concentration at half of the fitted maximal effect; nearly all actives have a fitted effect of over 45% in size. The method in brief: as §1
Experiment [18] is described as follows: qHTS of pediatric cancer cell lines to identify multiple opportunities for drug repurposing: Confirmatory screen for SK-N-MC cells (AID 1347111).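 Further: potency means the concentration at half of the fitted maximal effect; cells exposed to compound for 48 h before the readout; nearly all actives have a fitted effect of over 70% in size.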 The method in brief: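 Metabolically active cells were quantified by ATP-dependent luminescence (CellTiter-Glo, 15 min at room temperature) following 48 h treatment. Cells had been plated at 500-1,000 per well and settled for 5 h beforehand.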

A short description of experiment [19]: qHTS of pediatric cancer cell lines to identify multiple opportunities for drug repurposing: Confirmatory screen for LAN-5 cells (AID 1347113). Further: nearly all actives have a fitted effect of over 65% in size. In outline: as §1

Consider `N#CC(C#N)=Cc1ccc(O)c(O)c1`, for which the Potency result in [1], in experiment [2], in experiment [3], in experiment [4], in [5] and in experiment [6] was “inactive” throughout. The Potency entry in experiment [7], in [8], in experiment [9] and in [10] was “inactive” throughout.
For the compound `Cn1cc(C2=C(c3cn(C4CCN(Cc5ccccn5)CC4)c4ccccc34)C(=O)NC2=O)c2ccccc21`, the Potency result in experiment [11], in [1], in experiment [3], in experiment [4], in experiment [12] and in experiment [5] was “inactive” throughout. Besides, the Potency result in [6], in experiment [8], in [9], in experiment [10] and in experiment [13] was “inactive” throughout.
Turning to `c1ccc(C2CC2)c(OCC2=NCCN2)c1`, the Potency entry in [11], in experiment [14], in [3], in [4], in experiment [15] and in experiment [12] was “inactive” in each case. The Potency entry in [5], in experiment [6], in experiment [8], in experiment [9] and in experiment [10] was “inactive” each time.
On to `Cn1c(CCCC(=O)O)nc2cc(N(CCCl)CCCl)ccc21`, for which the Potency is 2.64 µM (active) in [14]; 18.7 µM (active) in [4]; 24.6 µM (active) and 24.3 µM (active) in experiment [16]; 16.5 µM (active) in experiment [17]; 3.69 µM (active) in experiment [18]. In addition, the Potency entry in experiment [2], in experiment [3], in [12], in experiment [5], in experiment [6] and in [7] was “inactive” each time. The Potency result in experiment [8], in experiment [9], in [10], in experiment [13] and in experiment [19] was “inactive” in each case.
In the case of `CNC(=O)c1ccc(N2C(=S)N(c3ccc(C#N)c(C(F)(F)F)c3)C(=O)C23CCC3)cc1F`, the Potency entry in experiment [11], in [2], in [12] and in [5] was “inactive” in each case. In addition, the results for the Potency in experiment [3], in [8] and in experiment [10] were 19.2 µM (active), 13.2 µM (active) and 11.8 µM (active), respectively.
Turning to `Cc1ccc(S(=O)(=O)N[C@@H](CCCCN)C(=O)CCl)cc1`, the Potency result in experiment [11], in experiment [14], in experiment [3], in experiment [4], in experiment [15] and in experiment [5] was “inactive” in each case. Further, the Potency entry in experiment [16], in [6], in [7], in [8], in experiment [9] and in [10] was “inactive” in each case.
Turning to `CN(C)CCN(C)CCc1ccc(Cl)c(Cl)c1`, the Potency result in experiment [14], in [1], in experiment [2], in experiment [15], in experiment [12] and in experiment [5] was “inactive” each time. Also, the Potency result in experiment [8], in experiment [9] and in experiment [10] was “inactive” each time.
In the case of `COc1ccc(Cc2nccc3cc(OC)c(OC)cc23)cc1OC`, the Potency result in experiment [1], in [2], in [3], in experiment [4], in experiment [5] and in experiment [7] was “inactive” each time. The Potency entry in [8] and in experiment [9] was “inactive” throughout.
With `CN1C[C@H](CNC(=O)OCc2ccccc2)C[C@@H]2c3cccc4c3c(cn4C)C[C@H]21`, the Potency entry in experiment [14], in experiment [1], in experiment [4], in [8], in experiment [9] and in [10] was “inactive” each time. For the same compound, the Potency in [3] is 27.3 µM (active); in [12] it was 15.5 µM (active); in experiment [16] it was 21.9 µM (active).
`O=C1NCN(c2ccccc2)C12CCN(CC1COc3ccccc3O1)CC2` (stereo unspecified): the Potency entry in experiment [11], in experiment [14], in [3], in experiment [4], in [15] and in [12] was “inactive” each time. Further, the Potency result in [5], in experiment [16], in experiment [6], in [7], in [8] and in experiment [9] was “inactive” throughout. For the same compound, in [10], the Potency entry is “inactive”.
